Data published in PubChem BioAssay AID430 (Sanford-Burnham Center for Chemical Genomics, 2006).
Among all 63,000 compounds or so, about 1,100 (1.7%) were called active. No stated cut-off is given here; in the data, active means cytotoxicity above about 50%; inactive means the rest. What follows is part of a selection rich in actives, with near analogues and random picks from the rest. Entries with a potency or affinity are not part of this list.

assay: cytotoxicity in HPDE-C7 cells, cell-based, fluorescence, HTS (AID 430); details: HPDE-C7 pancreatic duct cells viability, at 10 µM, active compounds read high;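 further: cells exposed to compound for 48 hours before viability readout; 0% = vehicle and 100% = reference cytotoxic drug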

SMILES | cytotoxicity
COc1cccc(C2C(C#N)=C(N)OC3=C2C(=O)CCC3)c1OC(=O)c1ccco1 (centres undefined) | -11.1% (inactive)
CC(C)(C)c1ccccc1OCC(=O)NCCC(=O)O | -12.2% (inactive)
O=C(c1coc(=O)c(Br)c1)N1CCOCC1 | -0.3% (inactive)
CCCCn1c(NC(=O)CC)c(C#N)c2nc3ccccc3nc21 | 10% (inactive)
O=C(O)c1ccccc1NS(=O)(=O)c1cccc2cccnc12 | 21.6% (inactive)
CCN1CCN(c2c(Cl)cccc2NC(=O)c2ccc(Br)o2)CC1 | 1.5% (inactive)
CC1CCN(C(=O)CNC(=O)Cn2ccc3ccccc3c2=O)CC1 | -13.9% (inactive)
CCCCNc1nc2ccccc2n1CC(=O)N1CCc2ccccc2C1 | -0.3% (inactive)
C=CCn1cnc2c(c1=O)c1nc3ccccc3nc1n2/N=C/c1cccc(OC)c1OC | 46.6% (inactive)
Cc1nc2ccc(F)cc2cc1C(=O)NCC1CCCO1 (centres undefined) | 14.8% (inactive)
COc1cc(NC(=O)Nc2ccccc2OC)c(OC)cc1NC(=O)CN1CCCCC1 | 1.9% (inactive)
c1coc(CNc2ncnc3sc4c(c23)CCCCC4)c1 | -10.2% (inactive)
O=C(CSc1nnc(CNC(=O)c2ccccc2F)o1)Nc1ccc2c(c1)OCCO2 | 1.1% (inactive)
O=C1CC(C(F)(F)C(F)(F)C(F)(F)C(F)F)=Nc2ccccc2N1 | -21.9% (inactive)
Cc1cc(Cl)c2c(c1)[C@]1(C(=O)N2)[C@@H]2C(=O)N(Cc3ccccc3)C(=O)[C@@H]2[C@@H]2CCCN21 | -13.3% (inactive)
Cc1ccc2oc(=O)cc(CN3CCC(C)CC3)c2c1 | 0.7% (inactive)
COc1ccc(-c2[nH]ncc2Oc2ccccc2OC)c(O)c1 | 6.8% (inactive)
COc1cc(C2Nc3cccc4cccc(c34)N2)cc(OC)c1O | 56.8% (active)
CC1Cc2ccccc2N1C(=O)c1cc2c(=O)n3ccccc3nc2n1C (centres undefined) | 13.4% (inactive)
O=C(NCc1ccccn1)c1ccc(COc2ccc(Cl)cc2)o1 | 4.2% (inactive)

SMILES | cytotoxicity
COc1ccccc1NC(=O)c1cc(S(=O)(=O)N2CCC3(CC2)OCCO3)ccc1F | 4.8% (inactive)
Cc1nc2ccccc2c(=O)n1/N=C/c1ccc(O)cc1 | 33.8% (inactive)
CCCCc1ccc(NC(=O)COCC)cc1 | -12.8% (inactive)
Cc1csc(NC(=O)CSc2nc(C)cs2)n1 | 3.7% (inactive)
CC(=O)c1sc(NC(=O)c2ccco2)nc1-c1ccccc1 | -1% (inactive)
CCC(=O)NC1=C(C#N)C2(CCCC2)Cc2ccccc21 | 10.4% (inactive)
C=C(C)CSc1nc2ncccc2[nH]1 | -0.6% (inactive)
Cc1nc2ccccc2nc1CSc1nncs1 | 3.3% (inactive)
Cc1[nH]nc(-c2ccc(O)cc2O)c1Oc1ccccc1 | 69.8% (active)
Cc1cc(C)n2nc(C(=O)NCc3ccco3)nc2n1 | 11.2% (inactive)
CCC(C)n1cnc2c(c1=O)c1nc3ccccc3nc1n2-c1ccc2c(c1)OCCO2 (centres undefined) | -13.4% (inactive)
N=c1n(CCN2CCCCC2)c2ccccc2n1CC(O)c1cccc(Br)c1 (centres undefined) | 44.6% (inactive)
Cn1c(C(=O)Nc2ccc3c(c2)OCCO3)cc2c(=O)n(C)c3ccccc3c21 | 60% (active)
Cc1cc(S(=O)(=O)N(Cc2ccc3c(c2)OCO3)CC2CCCO2)ccc1-n1cnnn1 (centres undefined) | -7.2% (inactive)
COc1ccc(OC)c(NC(=O)c2cc(-c3cc(Cl)ccc3O)n[nH]2)c1 | 12.2% (inactive)
c1ccc2c(c1)Cn1nnnc1-2 | 1.3% (inactive)
COC(=O)c1ccccc1NS(=O)(=O)c1ccc2c3c(cccc13)C(=O)N2 | 24.2% (inactive)
O=C(Nc1ccc(N2CCOCC2)cc1)C1CCCN(S(=O)(=O)c2ccccc2)C1 (centres undefined) | 0.2% (inactive)
CCCC(c1nnnn1Cc1ccc(F)cc1)N1CCN(C2CCCCC2)CC1 (centres undefined) | 10.8% (inactive)
Oc1ccc(CNc2ccccc2)c2cccnc12 | 34.7% (inactive)

SMILES | cytotoxicity
COC(=O)C1=C(C)NC(=O)CC1c1cccc(Cl)c1Cl (centres undefined) | -12.9% (inactive)
O=C(Oc1ccc2c(c1)OCO2)c1cc2c(s1)CCC2 | 56.8% (active)
CN(C)C(=O)N1CCC(C(=O)NCc2ccc(F)cc2)CC1 | -10.1% (inactive)
Cc1csc(SCc2nnc(-c3ccccc3Br)o2)n1 | -11.9% (inactive)
O=C(O)CCCNc1cc(N2CCC3(CC2)OCCO3)c2noc3c2c1C(=O)c1ccccc1-3 | 34.7% (inactive)
COCCOC(=O)c1[nH]c2c(c1C)C(=O)CC(c1ccc(F)cc1)C2 (centres undefined) | 4.9% (inactive)
COc1ccc(C(=O)Oc2ccc(C(C)=O)cc2)c(OC)c1 | 13.4% (inactive)
CC(=O)Nc1ccc(S(=O)(=O)N2CCN(c3cccc(C)c3C)CC2)cc1 | 54.3% (active)
COc1ccccc1C(=O)N1CCN(c2cccc(C(F)(F)F)c2)CC1 | 60.8% (active)
COC(=O)COc1ccc(S(=O)(=O)NCCC2=CCCCC2)cc1 | 18.8% (inactive)
O=C1Cc2ccccc2C(=O)N1CCc1ccccc1 | -14.2% (inactive)
COC(=O)C1=CNC=C(C(=O)OC)C1c1ccc(C(=O)OC)cc1 | 5.1% (inactive)
CCCCCCOC(=O)C(C#N)c1nc2ccccc2nc1N1CCCCC1 (centres undefined) | -47.4% (inactive)
COc1ccc(C(=O)c2ccc(N3CCOCC3)cc2)c(OC)c1 | 7.3% (inactive)
O=C(Nc1ccc(Oc2ccc(NC(=O)c3ccco3)c(NC(=O)c3ccco3)c2)cc1)c1ccco1 | 25% (inactive)
O=C(c1ccc2c(c1)OCO2)N1CCCc2ccccc21 | -12.5% (inactive)
CCOC(=O)c1oc2ccc(S(=O)(=O)N3CCC(C)CC3)cc2c1C | 16.8% (inactive)
Cc1cccn2c(=O)c3cc(C(=O)N4CCc5ccccc54)n(C)c3nc12 | 10.4% (inactive)
Oc1ccccc1-c1nc(NCC2CCCO2)c2ccccc2n1 (centres undefined) | 46.8% (inactive)
